Source: the supplement of paper PMC9897528
Values without a mark were called inactive.

system: Scedosporium aurantiacum CBS 136046; test: growth inhibition relative to DMSO control (OD600); higher = more antifungal activity, active = 80 or more; extreme values may be limits of the assay; settings: 5 µM; 72 h; 37 °C
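Note: conidia screened in RPMI 1640 medium under 5% CO2, growth read by spectrophotometer, medium with 0.5% DMSO serving as the untreated reference.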

**Q.** With `C=CCc1cc(Cc2cnc(N)nc2N)cc(OC)c1O` as the compound, how does the growth inhibition read?
**A.** Its growth inhibition is 0%.

**Q.** `CCC(C)n1ncn(-c2ccc(N3CCN(c4ccc(OCC5COC(Cn6cncn6)(c6ccc(Cl)cc6Cl)O5)cc4)CC3)cc2)c1=O` (stereo not given) was tested. Which growth inhibition did it give?
**A.** Its growth inhibition is 57.2%.

**Q.** How did the growth inhibition turn out when `Nc1nc(-c2ccccc2)nc2[nH]nc(Nc3ccc(C(F)(F)F)cc3)c12` was run?
**A.** The growth inhibition was 16.5%.

**Q.** For `CN1c2ccc(Cl)cc2N(c2ccccc2)C(=O)c2cn(Cc3ccc(CN4CCOCC4)cc3)nc21`, which growth inhibition is on record?
**A.** The growth inhibition was 17.1%.

**Q.** For `Clc1ccc(COC(Cn2ccnc2)c2ccc(Cl)cc2Cl)c(Cl)c1` (stereo not given), which growth inhibition is on record?
**A.** Its growth inhibition is 80.6% (active).

**Q.** How did the growth inhibition turn out when `O=c1[nH]cnc2c1ncn2[C@H]1CC[C@@H](CO)O1` was run?
**A.** The growth inhibition was 10.6%.

**Q.** How did the growth inhibition turn out when `O=c1ccc2ncc(=O)n3c2n1CC3CN1CCC(NCc2cc3c(cn2)OCCC3)CC1` (stereo not given) was run?
**A.** Its growth inhibition is 0%.

**Q.** With `O=C(Nc1ccc(Cl)c(C(F)(F)F)c1)C(CCCl)C(=O)Nc1ccc(Cl)c(C(F)(F)F)c1` as the compound, how does the growth inhibition read?
**A.** Its growth inhibition is 0%.

**Q.** How did the growth inhibition turn out when `O=C1c2cccc3cccc(c23)C(=O)N1CC1CO1` (stereo not given) was run?
**A.** The growth inhibition was 19.8%.

**Q.** Which growth inhibition does the source give for `CCc1cc(O)c(Oc2ccc(C(N)=O)cc2F)cc1F` here?
**A.** The growth inhibition was 29.4%.

**Q.** How did the growth inhibition turn out when `CC(C)(C)c1ccc(OCCn2nc(C(=O)O)c3ccccc3c2=O)cc1` was run?
**A.** The growth inhibition was 16.2%.

**Q.** How did the growth inhibition turn out when `CC(C)(C)c1ccc(Oc2ccc(N)cc2)cc1` was run?
**A.** The growth inhibition was 15.8%.

**Q.** Which growth inhibition does the source give for `CC(C)Oc1ccc(-c2nc(-c3cccc4c3CC[C@@H]4NCCO)no2)cc1C#N` here?
**A.** Its growth inhibition is 25.4%.

**Q.** For `CN(C)CCCNC(=O)c1ccc(-c2cc(O)c3ncccc3c2)cc1`, which growth inhibition is on record?
**A.** Its growth inhibition is 11.4%.

**Q.** For `COc1nc2ccc(Br)cc2cc1[C@@H](c1ccccc1)[C@@](O)(CCN(C)C)c1cccc2ccccc12`, which growth inhibition is on record?
**A.** Its growth inhibition is 43.6%.
